Bioassay records (PubChem BioAssay)
An excerpt weighted towards active compounds, which were near 1.4% of everything screened.
PINK1 expr mod = modulators of PINK1 expression | Potency, µM (titrated, usually from 76.6 µM), without a hit: top-dose activation (PINK1 increase), hits mostly activators | PINK1 immunofluorescence, high-content cytometry, 24 h | 410,000 tested, 0.2% active; active = well fitted activation curve with a large enough effect; inconclusive = small, poorly fitted or top-dose-only effect; cell line not stated here; also: potency is read from the fitted curve at half-maximal effect; % of control where 0% means no effect; nearly all actives have a fitted effect of over 65% in size
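Cells are seeded, rested 12 hours, then given compound at five concentrations or DMSO for 24 hours. After fixation, blocking and antibody staining, PINK1 amount and mitochondrial localization are scored; CCCP serves as control.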
p53 reactivator = re-activators of mutant p53; H1299 p53-A138V BP100-luciferase reporter, luminescence, 24 h; Potency, µM (top dose mostly 92.2 µM), for the others: top-dose activity change, positive = activation, most hits filed as activators; 320,000 tested, 0.063% active; also: potency is read from the fitted curve at half-maximal effect; % of control where 0% means no effect; nearly all actives have a fitted effect of over 45% in size
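H1299 (p53-null), stable ts p53-A138V + BP100-Luc; 1000 cells/well, Opti-MEM/10% FBS; cpd 4 pt, 1:5; 24 h, 37 deg C, 5% CO2; detection reagent 10 min RT; luminescence.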
MmCpn inh = M. maripaludis TRiC chaperonin inhibition; purified Mm-Cpn ATPase, ADP Transcreener TR-FRET; Potency, µM (doses to about 76.9 µM), inactives show top-dose activity, negative = inhibition, actives largely listed as inhibitors; 330,000 tested, 0.031% active; also: potency is read from the fitted curve at half-maximal effect; % is scaled to controls: 0 for no effect and ±100 for the full control effect; nearly all actives have a fitted effect of over 80% in size
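TR-FRET (320 nm excitation; 590 and 665 nm emission) reports ADP made from 10 uM ATP by 25 nM enzyme; compounds were preincubated 10 min, reaction run 30 min, both at 37°C.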
12-LOX inh = inhibitors of human 12S-lipoxygenase ALOX12; 580,000 tested, 1.1% active; Potency, µM (top dose mostly 108 µM), for the others: at the highest dose activity change, negative = inhibition, usual class: inhibitors; P18054; purified 12hLO, xylenol orange hydroperoxide absorbance; also: potency is read from the fitted curve at half-maximal effect; % is scaled to controls: 0 for no effect and ±100 for the full control effect
Target sequence (P18054 whole entry, looked up): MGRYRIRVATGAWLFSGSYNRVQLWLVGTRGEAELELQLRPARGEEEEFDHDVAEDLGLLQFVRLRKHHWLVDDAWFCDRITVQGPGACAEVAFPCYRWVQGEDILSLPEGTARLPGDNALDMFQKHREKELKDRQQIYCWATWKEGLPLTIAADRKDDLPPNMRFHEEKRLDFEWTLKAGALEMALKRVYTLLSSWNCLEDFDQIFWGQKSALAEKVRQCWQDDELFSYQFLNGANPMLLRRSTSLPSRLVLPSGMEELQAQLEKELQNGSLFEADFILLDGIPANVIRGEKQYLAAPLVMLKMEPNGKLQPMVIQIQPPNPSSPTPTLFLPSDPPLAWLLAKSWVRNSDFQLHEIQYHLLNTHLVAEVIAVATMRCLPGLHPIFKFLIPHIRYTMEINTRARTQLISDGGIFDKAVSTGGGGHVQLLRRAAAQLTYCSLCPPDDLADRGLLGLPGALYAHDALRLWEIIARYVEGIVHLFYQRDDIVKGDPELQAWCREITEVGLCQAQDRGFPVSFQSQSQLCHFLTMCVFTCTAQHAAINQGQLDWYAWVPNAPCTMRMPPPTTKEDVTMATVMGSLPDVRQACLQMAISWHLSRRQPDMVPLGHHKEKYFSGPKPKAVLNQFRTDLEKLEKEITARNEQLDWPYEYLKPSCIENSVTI
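Purified human 12hLO (150 nM final) in 25 mM Hepes, 0.01% Triton X-100, pH 7.0 was preincubated 15 min at room temperature with compound. Then 40 uM arachidonic acid was added, 30 min. Hydroperoxide was read by Fe-XO absorbance ratio 573/405 nm.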
ASM inhibitor = inhibitors of human secretory acid sphingomyelinase; P17405; Potency, µM (titrated, usually from 57.5 µM), inactives show at the highest dose activity change, negative = inhibition, hits mostly inhibitors; placental ASM, HMU-PC fluorogenic substrate, 60 min; 340,000 tested, 0.006% active; also: potency is read from the fitted curve at half-maximal effect
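Human placenta-derived ASM preincubated with compound 10 min at room temperature, then reacted with 9 uM (final) fluorogenic HMU-PC substrate for 60 min at 37 C. Stop solution raises pH to 10; fluorescence read at Ex 386/Em 447 nm.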
CCT chaperon mod = changes cytosolic chaperonin activity; purified chaperonin ATPase assay, HTRF ADP detection, 30 min; 360,000 tested, 0.3% active; AID 651819; activity change, % (concentration not given with the values), hits read low; in the data active = activity change below about -30%; also: % is scaled to controls: 0 for no effect and ±100 for the full control effect
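Nucleotide hydrolysis assay: TRiC at 20–40 nM final (set by batch activity) with 10 uM ATP, 30 min at 37 °C, in presence of 76 uM compound. Detection by competitive ADP HTRF, 30 min ambient.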
Starred values were filed as active, the others as inactive; i = inactive; ? = inconclusive; · = not tested or not shown; [ ] = another dose, or the depositor's remark. Unless noted, calls follow the shape of the dose curve; as a rule, active = well fitted curve in the direction sought with a large enough effect; inconclusive = small, poorly fitted or top-dose-only effect, or another doubt; inactive = no such curve, though single readings can be large; an effect the other way counts as inactive or inconclusive.

SMILES	PINK1 expr mod	p53 reactivator	MmCpn inh	12-LOX inh	ASM inhibitor	CCT chaperon mod
CCCCc1nc(N2CCCCC2)c(C#N)c2c1CCCC2	·	·	·	-3%	·	·
S=C(Nc1ccc(Oc2ccccc2)cc1)NC1CCCCC1	0%	18%	1%	?	-2%	0
Cc1ncsc1CCC(=O)N1CCC2(CCNCC2)CC1	·	·	·	16µM*	·	·
O=c1cc(CSc2nnnn2-c2ccccc2)[nH]c2[nH]n(-c3ccccc3)c(=O)c12	1%	-7%	-1%	0%	2%	-3
O=C1NCc2ccccc2CC12CCN(Cc1ccnc3ccccc13)CC2	·	·	·	28µM*	·	·
COc1ccc(NC(=O)C2(C)CCc3cnc(Nc4ccccc4)nc32)cn1 (configuration not stated)	·	·	·	-18%[176 µM]	·	·
c1ccc(CCCN2CC[C@H](c3nc4ccccc4s3)C2)cc1	·	·	·	-19%[176 µM]	·	·
Cc1nc(C)c(CC(=O)Nc2nnc(C3CC3)s2)c(=O)[nH]1	·	·	·	-10%	·	·
COCCn1c(SCC(=O)c2ccc3c(c2)OCCO3)nnc1-c1ccc(Cl)cc1	·	·	·	6%	·	·
CCCCn1c(=O)[nH]c(=O)c2c1ncn2CCC(C)C	·	·	·	-2%	·	·
CCC1(c2ccc(Cl)cc2)NC(=S)N(c2ccc(C)cc2)N1 (configuration not stated)	10%	?	-9%	28µM*	-10%	-1
COc1ccc(-c2cc(-c3ccco3)[nH]c(=O)c2C#N)cc1	4%	0%	-12%	40µM*	i	0
O=c1c2c(n(Cc3ccccc3)n1-c1ccccc1)CN(Cc1cccnc1)CC2	·	·	·	-17%[176 µM]	·	·
Nc1ccc(C2=CSC3=NCCCN23)cc1	·	·	·	1%	·	·
O=C(NC(=S)NCc1ccccc1)c1ccc2c(c1)OCO2	-1%	?	2%	16µM*	-3%	-1
COc1ccc2c(c1)S/C(=C\C(=O)c1ccncc1)N2C	4%	22%	-9%	45µM*	-9%	-2
Cc1cc(NS(=O)(=O)c2ccc(NC(=S)NC(=O)c3ccc(C(C)(C)C)cc3)cc2)no1	0%	?	-1%	7.1µM*	-19%	0
S=C(NCc1ccccc1)NCc1ccc(CNC(=S)NCc2ccccc2)cc1	4%	7%	-3%	25µM*	-7%	-1
CCc1nnc(NC(=O)CCC(=O)N2CCN(Cc3ccc(Cl)cc3)CC2)s1	-2%	-1%	0%	0%	4%	-4
CS(=O)(=O)Nc1cccc(-c2ccc3ncnc(Nc4ccc(F)cc4)c3c2)c1	3%	·	·	18µM*	·	·
Cc1ccc(NC(=O)CSCc2cc(=O)n3oc(C)cc3n2)cc1	·	·	·	-37%	·	·
CC(C)(O)[C@@H]1CCC[N+]2(C)CCCC[C@H]12 (some centres not stated)	·	·	·	-1%	·	·
COC(=O)c1scc(S(=O)(=O)C(C)C)c1N/N=C(\C#N)C(=O)c1ccc(Cl)cc1	40µM*	1%	-1%	-25%	-6%	-1
NC(=O)c1cccc(CNC(=O)C2CCCC2)c1	·	·	·	-29%	·	·
NS(=O)(=O)c1cccc(NC(=O)Cn2cnc3ccccc3c2=O)c1	11µM*	10%	0%	5%	4%	-2
SMILES	PINK1 expr mod	p53 reactivator	MmCpn inh	12-LOX inh	ASM inhibitor	CCT chaperon mod
O=C(Nc1sc2c(c1C(=O)NCc1ccco1)CCCC2)c1cc(=O)c2cc(Cl)ccc2o1	40µM*	·	·	-15%	·	·
Cn1cc(CN[C@H]2[C@H](O)[C@H](O)C[C@@H]2c2cccnc2)c2ccccc21	·	·	·	45µM*	·	·
CCN1CCN(CC(=O)Nc2ccc(OC(F)(F)F)cc2)CC1	-1%	6%	1%	0.5µM*	-5%	-2
CCOC(=O)C1=C(C)NC(=S)NC1c1cc(C)sc1C (configuration not stated)	2%	1%	-2%	?	2%	-2
CC(C)n1nc(C(=O)NCCCN2CCCC2)c2ccccc2c1=O	·	·	·	-3%	·	·
COC(=O)c1cccc(NC(=O)CN(C)Cc2nc3ccccc3c(=O)[nH]2)c1	·	·	·	9%	·	·
COc1ccc2cc(C(=O)NC3CCN(C(C)=O)CC3)[nH]c2c1	·	·	·	-3%	·	·
COc1cc(/C=C2/C(=N)N3C(c4ccccc4)=CSC3=NC2=O)ccc1OCC(=O)O	1%	6%	-1%	-28%	2.5µM*	0
CCN(CC)C(=O)CNC(=O)c1[nH]c2ccccc2c1Cl	·	·	·	-1%	·	·
CCOc1ccccc1NC(=O)c1cc(S(=O)(=O)NCc2ccco2)ccc1F	-1%	-1%	-2%	-12%	1%	-67*
N=c1c(S(=O)(=O)c2ccc(Cl)cc2)cc2c(=O)n3ccccc3nc2n1CCc1ccccc1	·	6%	-5%	374%	·	·
COc1ccc(Cl)cc1NC(=O)/C(C#N)=C/c1coc2ccc(C)cc2c1=O	·	·	·	-17%	·	·
OC[C@@H]1CN(Cc2cccc3ccccc23)C[C@H](n2cnc3c(NCc4ccco4)ncnc32)O1	0%	·	·	35µM*	·	0
COc1ccc2nc(Nc3nc(CSc4nc5ccccc5[nH]4)cc(=O)[nH]3)nc(C)c2c1	?	40µM*	1%	-2%	-4%	0
COc1ccc(/C=N/NC(=S)Nc2ccccc2)cc1	2%	10%	0%	50µM*	0%	-2
CCn1c(SC(C)C(=O)Nc2ccc3c(c2)OCO3)nc2ccc(Br)cc2c1=O (configuration not stated)	·	·	·	-4%	·	·
Cc1ccc(NC2Nc3cc(C)nn3S2)c(C)c1 (configuration not stated)	-1%	15%	-9%	40µM*	0%	-1
Cc1oc2cc(OCC(N)=O)ccc2c(=O)c1Oc1ccc(C(C)C)cc1	·	·	·	-30%	·	·
COc1cc(C#N)ccc1OC(=O)Cc1coc2ccc3ccccc3c12	·	·	·	8%	·	·
N#Cc1c(SCc2c(Cl)cccc2Cl)nc(N)[nH]c1=S	1%	-1%	-3%	32µM*	-11%	0
CCn1c(COc2ccc(Cl)cc2)n[nH]c1=S	·	·	·	16µM*	·	·
CCN(c1ccc(NC(=O)COC(=O)c2ccc3ccccc3n2)cc1)C(C)C	7%[38.3 µM]	-3%	-1%	5µM*	-5%	-2
COc1ccc(NC(=O)CN(C)C(=O)CC2CCCC2)cc1	-1%	2%	0%	-18%	13%	-3
CCOC(=O)c1ccccc1N/C=C/C(=O)c1cccs1	1%	16µM*	-2%	?	186%	-2
CNS(=O)(=O)c1ccc(C)c(C(=O)Nc2ccc(N3CCCCC3)c3ccncc23)c1	·	·	·	75%	·	·
Cc1cc(-c2n[nH]c(=S)n2/N=C/c2ccc(Cl)c([N+](=O)[O-])c2)n[nH]1	9%	5%	-10%	40µM*	-12%	0
COc1ccc(NC(=S)c2ccc3ccccc3n2)cc1	0%	?	-3%	·	-12%	0
